A selection: hits, their analogues and other compounds. The true share with any hit is near 11%.
HTT aggregate – qHTS Multiplex Assay to Identify Dual Action Probes in a Cell Model of Huntington: Aggregate Formation (GFP) | PC12 HttQ103-GFP aggregates, Acumen cytometry, 40 h | Potency, µM (highest dose often 46.1 µM), inactives show top-dose activity change, negative = inhibition, most hits filed as inhibitors | hit rate 1.1% among 220,000; also: potency is read from the fitted curve at half-maximal effect; % is scaled to controls: 0 for no effect and ±100 for the full control effect; nearly all actives have a fitted effect of over 60% in size
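Compounds (qHTS titration) were added to PC12 cells expressing an ecdysone-driven HTT exon 1 Q103–GFP fusion after induction with 100 nM tebufenozide. Aggregate formation was measured as GFP objects in cell lysates.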
CBFb RUNX1 block – qHTS Assay for Compounds Blocking the Interaction Between CBF-beta and RUNX1 for the Treatment of Acute Myeloid Leukemia. Runt-related transcription factor 1 (Homo sapiens) + Core-binding factor subunit beta …. AlphaScreen CBFb-His/RUNX1-biotin binding, biochemical. Potency, µM (highest dose often 59.8 µM), without a hit: at the highest dose activity, negative = inhibition, actives largely listed as inhibitors. 230,000 tested, under 10 active. AID 1477, 2009; also: % of control where 0% means no effect
Target sequence (Q01196 whole entry, looked up): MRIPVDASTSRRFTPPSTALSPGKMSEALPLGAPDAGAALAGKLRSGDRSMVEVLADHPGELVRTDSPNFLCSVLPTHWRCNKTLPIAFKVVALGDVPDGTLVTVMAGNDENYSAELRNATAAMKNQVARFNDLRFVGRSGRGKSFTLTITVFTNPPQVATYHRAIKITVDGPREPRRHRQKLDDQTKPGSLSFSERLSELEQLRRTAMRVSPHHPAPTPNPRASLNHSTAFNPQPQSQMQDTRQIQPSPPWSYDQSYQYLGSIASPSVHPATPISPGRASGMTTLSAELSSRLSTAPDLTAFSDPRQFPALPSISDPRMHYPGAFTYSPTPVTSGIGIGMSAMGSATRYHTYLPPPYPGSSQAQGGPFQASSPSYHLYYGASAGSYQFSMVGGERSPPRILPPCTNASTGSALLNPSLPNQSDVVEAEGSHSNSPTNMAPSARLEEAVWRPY
Target sequence (Q13951 whole entry, looked up): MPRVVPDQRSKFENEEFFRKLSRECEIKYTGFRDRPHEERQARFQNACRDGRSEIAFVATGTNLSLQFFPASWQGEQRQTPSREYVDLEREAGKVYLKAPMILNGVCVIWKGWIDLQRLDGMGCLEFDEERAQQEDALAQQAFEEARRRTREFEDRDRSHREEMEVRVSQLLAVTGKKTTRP
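CBFb-His/RUNX1-biotin, 30 nM each, preincubated 20 min RT; compound 15 min RT; Ni + streptavidin beads 50 ng each, 90 min RT; AlphaScreen read.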
PNC assembly inh – High Content Assay for Compounds that inhibit the Assembly of the Perinucleolar Compartment. PC3M PTB-GFP, PNC prevalence imaging, 16 h; active compounds read low. activity change (PNC), negative = inhibition, % at 10 µM. hit rate 3.1% among 140,000;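 active = readout at or below -70, meaning at least 70% loss of cells showing the perinucleolar compartment, a nuclear body marking cancer cells; inconclusive = readout between -30 and a set limit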;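 also: plate controls were DMSO wells for no effect and camptothecin positive control wells for full effect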
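Compounds are pinned in duplicate onto adhered PC3M cells stably expressing GFP-tagged PTB and incubated 16 h at 37 C. Cells are then fixed, nuclei stained with Hoechst, and PNC-positive cells counted.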
ALDH1A1 block – qHTS Assay for Inhibitors of Aldehyde Dehydrogenase 1 (ALDH1A1) | Aldehyde dehydrogenase 1A1 (Homo sapiens), P00352 | Purified ALDH1A1, NADH fluorescence, propionaldehyde substrate | Potency, µM (doses to about 75.3 µM), inactives show at the top dose activity, negative = inhibition, usual class: inhibitors | hit rate 7.3% among 220,000 | AID 1030, 2008; active = well fitted inhibition curve with a large enough effect, not every such curve was filed as active; inconclusive = small, poorly fitted or top-dose-only effect, or another doubt; inactive = no such curve, though single readings can be large or run the other way;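 also: potency is read from the fitted curve at half-maximal effect; plate controls were no enzyme wells and a reference inhibitor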
HPGD block – qHTS Assay for Inhibitors of HPGD (15-Hydroxyprostaglandin Dehydrogenase); hit rate 4.3% among 150,000; 15-hydroxyprostaglandin dehydrogenase [NAD(+)] (Homo sapiens), P15428; purified HPGD, NADH fluorescence kinetic, PGE2 substrate; Potency, µM, inactives show at the top dose activity change, negative = inhibition, hits mostly inhibitors; AID 894, 2007; active = well fitted inhibition curve with a large enough effect, not every such curve was filed as active; inconclusive = small, poorly fitted or top-dose-only effect, or another doubt; inactive = no such curve, though single readings can be large or run the other way; also: potency is read from the fitted curve at half-maximal effect; % is scaled to controls: 0 for no effect and ±100 for the full control effect
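NADH formation kinetics: reaction with 30 uM PGE2 and 1 mM NAD+ (final), 20 nM enzyme, Tris-HCl pH 8 with Tween 20, after 15 min compound preincubation at room temperature. Fluorescence change, last versus first of five reads.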
HTT cytoprotect – qHTS Multiplex Assay to Identify Dual Action Probes in a Cell Model of Huntington: Cytoprotection (ATP) | PC12 HTT-Q103 induced, cytoprotection, ATP luminescence, 40 h | hit rate 0.14% among 230,000 | Potency, µM (series often up to 56.4 µM), without a hit: cytoprotection (ATP increase), hits mostly activators; also: potency is read from the fitted curve at half-maximal effect; % of control where 0% means no effect; nearly all actives have a fitted effect of over 45% in size
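Huntington model: PC12 line, ecdysone-inducible HTTQ103 exon1–GFP, tebufenozide 100 nM. Test articles in a dose series. Endpoint luminescence from cellular ATP.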
* hit, by the source's call; ? = inconclusive; . = no result given; [ ] = dose if it differs, or a comment. Unless noted, calls follow the shape of the dose curve; as a rule, active = well fitted curve in the direction sought with a large enough effect; inconclusive = small, poorly fitted or top-dose-only effect, or another doubt; inactive = no such curve, though single readings can be large; an effect the other way counts as inactive or inconclusive.

SMILES	HTT aggregate	CBFb RUNX1 block	PNC assembly inh	ALDH1A1 block	HPGD block	HTT cytoprotect
Cc1cc(S(=O)(=O)N(Cc2ccccc2)Cc2ccc(N(C)C)cc2)ccc1-n1cnnn1	10.6%	-11.7%	-118.9*	?	-3.8%	0.5%[10 µM]
COc1ccc(CCNC(=O)C2CCCN2C(=O)NC2CCCCC2)cc1OC (configuration not stated)	22.4%	-0.6%	-20.3	6.8%	-6.7%	-17.1%[10 µM]
O=C(COC(=O)CCC(=O)c1cccs1)Nc1cc(S(=O)(=O)N2CCOCC2)ccc1Cl	28.4%	7.4%	-21.2	22.4µM*	-6.9%	-0.4%
COc1ccc(C2N(c3cc(Cl)ccc3OC)C(=O)C3CCCN32)cc1 (configuration not stated)	10.8%	-3.9%	2.0	10µM*	-12.7%	-6.0%
CC(=O)Nc1ccc(S(=O)(=O)N2CCN(CC3CC4C=CC3C4)CC2)cc1 (configuration not stated)	7.4%[9.22 µM]	12.8%	.	4.47µM*	.	4.8%[10 µM]
CN1CCc2c(sc3c2C(=O)NC(c2ccco2)N3)C1 (configuration not stated)	5.4%	-19.9%	16.1	?	?	-12.1%[0.074 µM]
c1ccc2c[n+](Cc3ccnc4ccccc34)ccc2c1	.	.	.	-0.8%[13.5 µM]	-5.2%	-7.5%[10 µM]
CCOC(=O)c1cnc(SCc2cccc3ccccc23)nc1N	-6.9%	12.8%	1.6	?	28.2µM*	-10.1%
CCn1c2ccc(C)cc2c2nnc(NN)nc21	0.6%	-23.0%	49.5	25.1µM*	-12.9%	17.7%[10 µM]
Cc1noc(C)c1-c1cncnc1NCc1ccccc1	.	.	.	?	.	-24.8%
CCOc1ccccc1NC(=O)Nc1cc(S(=O)(=O)N(C)C)ccc1C	-5.7%[9.22 µM]	15.8%	.	-2.9%	.	13.6%[10 µM]
CCOC(=O)C1CCCN(C(=O)c2cc(S(=O)(=O)N3CCCCC3)ccc2C)C1 (configuration not stated)	30.1%[9.22 µM]	4.7%	.	.	.	14.7%[10 µM]
O=C(O)C1C2C=CC(O2)C1C(=O)Nc1ccc(S(=O)(=O)N2CCc3ccccc32)cc1 (configuration not stated)	19.8%	-0.1%	28.8	10µM*	-21.6%	-8.9%
CCOc1ccccc1NC(=O)c1ccc(S(=O)(=O)N(C)C)cc1	5.6%	-18.0%	-21.1	14.1µM*	-17.5%	-26.6%
CC1CC=CC2C1C(=O)N(Cc1ccccc1)C2c1ccc(C(F)(F)F)cc1 (configuration not stated)	.	28.2%	.	.	.	.
COc1ccc(C)cc1NC(=O)NNC(=O)C1CCC(C(C)(C)C)CC1 (configuration not stated)	-14.1%	6.9%	.	-15.4%	.	-22.2%
COc1ccccc1CN(Cc1nc2ccccc2c(=O)[nH]1)C(=O)Nc1ccccc1C	-17.2%	2.6%	-114.9*	?	-11.2%	-23.0%
O=C1CCc2nc3ccccc3c(=O)n2N1	-12.6%	2.3%	12.4	?	-14.9%	7.3%
O=Cc1c(F)cccc1N1CCCC1	15.7%	13.6%	.	-1.6%	.	23.2%[10 µM]
Cc1cc(C)cc(C(=O)N2CCCCCC2)c1	-4.0%	3.6%	0.2	7.1%	15.8µM*	8.5%[10 µM]
Cc1ncc([N+](=O)[O-])n1Cc1ccccc1	-11.9%	-2.1%	-22.2	-1.4%	-13.2%	21.7%[10 µM]
COc1ccccc1CNc1ccnc(-c2ccc(N(C)C)cc2)n1	.	.	.	?	.	-281.4%
COc1ccc(C(=O)c2c(C)oc3ccc(O)c(CN4CCOCC4)c23)cc1	-4.6%	0.7%	?	7.8%	-10.3%	-2.6%
O=C1C(Cl)=C(NCCCN2CCOCC2)C(=O)N1CCc1ccccc1	11.2%	-5.3%	18.1	7.94µM*	-21.4%	15.4%
BrC(/C=N/Nc1nc(N2CCOCC2)nc(N2CCOCC2)n1)=C/c1ccccc1	?	-4.9%	-95.6*	?	15.8µM*	28.1%

Source: PubChem BioAssay (National Center for Advancing Translational Sciences (NCATS))
